Results published in PubChem BioAssay AID540333 (Southern Research Specialized Biocontainment Screening …, 2011).
Out of some 10,000 compounds screened, about 320 (3.2%) were called active. Many of the other results were omitted from the sample, so actives are more common in it than they were. Values without a mark were called inactive. No stated cut-off is given here; in the data, active means CPE inhibition mostly above about 9.1% (no sharp cut-off); inactive means mostly below about 7.2%.

assay: antivirals protecting cells from dengue CPE – CPE readout, HTS (AID 540333); details: Dengue virus CPE inhibition in host cells, at 20 µM; stronger effect = higher value

Structure (SMILES)	CPE inhibition
CN1CCN(C(=O)c2cnn3c(C(F)(F)F)cc(-c4cccs4)nc23)CC1	inactive
COc1ccc(NC(=O)C(c2cc3c(cc2[N+](=O)[O-])OCO3)N(C)c2ccccc2)cc1 (stereo unspecified)	1.73%
CC(C)[C@H](NS(=O)(=O)c1ccccc1)C(=O)OCC(=O)Nc1ccccc1Sc1ccccc1	24.5% (active)
Oc1cccc(/C=N/Nc2ncnc3c2ncn3Cc2ccccc2)c1	inactive
O=C1c2cccc3cccc(c23)C(=O)N1CCN1CCN(CC(O)COc2ccc3ccccc3c2)CC1 (stereo unspecified)	inactive
CC(C)c1ccccc1NC(=O)COC(=O)c1ccc(Cl)c(S(=O)(=O)N2CCCCCC2)c1	0.87%
CN(c1cccc(NC(=O)CN(c2cccc(Cl)c2)S(=O)(=O)c2ccccc2)c1)S(C)(=O)=O	3.62%
Cc1ccc(S(=O)(=O)Nc2cc(=O)[nH]c(SCc3ccccc3Cl)n2)cc1	inactive
CCOC(=O)C1=C(Nc2ccccc2)CC(C)(O)C(C(=O)OCC)C1c1ccc(Cl)cc1 (stereo unspecified)	26.4% (active)
O=C(NCC1CCCO1)C(c1cccs1)N(Cc1ccccc1Cl)C(=O)c1ccc(-c2ccccc2)[nH]1 (stereo unspecified)	16.9% (active)
O=C(CNC(=O)c1ccc2ccccc2c1)OCC(=O)N1CCN(S(=O)(=O)c2ccc3ccccc3c2)CC1	inactive
O=c1[nH]cnc2c1c(-c1ccccc1)cn2-c1ccc(Br)cc1	11.8% (active)
COc1ccc(NC(=O)CCC(=O)OCc2ccc(Br)cc2)cc1	0.265%
Cc1ccc(C(=O)CCC(=O)Nc2ccc(Cl)c(S(=O)(=O)Nc3cccc(Cl)c3)c2)cc1	4.45%
Cc1cc(Br)ccc1SCC(=O)OCC(=O)NC(C)c1ccccc1 (stereo unspecified)	0.13%
COc1ccc(NC(=O)/C=C/c2ccccc2[N+](=O)[O-])c(OC)c1	0.44%
c1ccc(-c2csc3ncnc(NCC4COc5ccccc5O4)c23)cc1 (stereo unspecified)	6.15%
Cn1c(SCC(=O)N2c3ccccc3CCc3ccccc32)nnc1-c1ccc(O)cc1	inactive
CC1c2ccccc2SC(CCCN(C)C)c2ccccc21 (stereo unspecified)	inactive
Cn1c(C=O)c(C#CC(C)(C)O)c2ccccc21	4.96%
Cc1ccc(NC(=O)C(OC(=O)c2cc(C)oc2C)c2ccccc2)cc1 (stereo unspecified)	18.4% (active)

Structure (SMILES)	CPE inhibition
O=C(NC1(C(F)(F)F)NC(=O)N(CCc2ccccc2)C1=O)C1CC1 (stereo unspecified)	inactive
Cc1ccc(OCC(=O)Nc2cccc(S(=O)(=O)N3CCCCC3)c2)c([N+](=O)[O-])n1	0.73%
N=C1SC(c2ccccc2)C(=O)N1c1ncc(Cc2ccccc2)s1 (stereo unspecified)	0.6%
Cc1ccc(C2=[N+]([O-])C(C)(C)N(O)C2(C)C)cc1	inactive
CNC(=S)N(Cc1cccs1)Cc1cc2cc(OC)c(OC)cc2[nH]c1=O	inactive
CC(=O)N1CCC2(CC1)CC(=O)c1cc(Cl)ccc1O2	inactive
Cc1ccc(NC(=O)c2cncc(Br)c2)cc1S(=O)(=O)N(C)C	inactive
Cc1cc(C)nc(NC(=NCCc2c[nH]c3ccccc23)NC(=O)Nc2ccc(Cl)cc2)n1	4.91%
COCCCNC(=O)c1cccc2c(=O)c(C)c(-c3ccccc3)oc12	0.515%
O=C(NNS(=O)(=O)c1ccc2ccccc2c1)NC1CCCCC1	inactive
CC(C)c1ccccc1NC1=CC(=O)CC(C)(C)C1	1.06%
O=[N+]([O-])c1ccc(-c2nnc(-c3ccccc3)c(NCCCO)n2)cc1	inactive
COc1ccc(NS(=O)(=O)c2cccc(NC(=O)CCC(=O)c3ccc(Cl)cc3)c2)cc1	17.3% (active)
O=C1[C@@H]2[C@@H]3C[C@@H]([C@H]4ON=C(c5ccc(Cl)cc5Cl)[C@@H]34)[C@@H]2C(=O)N1C1CCCCC1	14.8% (active)
COc1ccc(COc2cc(-c3cccc(OC)c3)nc3ccc(NC(=O)c4ccc(Cl)cc4)cc23)cc1	4.84%
CC(C)CN(CC(C)C)C(=O)CCCC(=O)N(CC(C)C)CC(C)C	inactive
O=C(COC(=O)/C(=C/c1cccs1)c1cccs1)NC(c1ccccc1)c1ccccc1	17.2% (active)
COc1ccc(Cl)cc1NC(=O)CNc1ccccc1F	0.95%
Cc1cccn2c(=O)c(/C=C(\C#N)C(=O)NCc3ccco3)c(N3CCCC(C)C3)nc12 (stereo unspecified)	11.3% (active)
Cc1cc(C)cc(NC(=O)C(OC(=O)c2ccc([N+](=O)[O-])o2)c2ccccc2)c1 (stereo unspecified)	0.445%
CCn1cc([N+](=O)[O-])nc1C	0.275%

Structure (SMILES)	CPE inhibition
COc1ccc2c(C)cc(Sc3nnnn3-c3ccccc3)nc2c1	3.01%
O=C(Nc1ccc(Cl)c(C(F)(F)F)c1)[C@@H]1CC=C[C@@H]2CCN(Cc3ccc(Cl)c(Cl)c3)C(=O)[C@@H]21	9.69%
COC(=O)c1c(NC(=O)C2C3CCC(O3)C2C(=O)O)sc2c1CCCCCC2 (stereo unspecified)	0.645%
Cc1ccccc1N=Cc1cc2c(cc1O)OC(N)=C(C#N)C2c1ccccc1 (stereo unspecified)	0.055%
CCc1cccc(C)c1NC(=O)CSc1nc(-c2ccccc2F)nc2nc[nH]c12	inactive
Cc1ccc(OCC(=O)NCC(=O)Nc2ccc(F)c(F)c2F)c([N+](=O)[O-])n1	0.32%
O=C(NC(=S)Nc1ccccn1)c1ccco1	1.33%
S=C(Nc1ccccc1Cl)N1CCCCC1	inactive
CN(C)c1ccc(/C=C2\SC(=O)N(CC(O)Cn3c4ccccc4c4ccccc43)C2=O)cc1 (stereo unspecified)	2.39%
CCn1c(COc2ccc(Cl)cc2)nnc1SC1CCc2ccccc2C1=O (stereo unspecified)	1.03%
CC(C)c1ccc(NCCC(=O)c2ccc(Br)cc2)cc1	inactive
CCOc1cc(/C=C2\C(=O)N(c3cccc(C(F)(F)F)c3)C(=O)c3ccccc32)ccc1O	17.1% (active)
Cc1ccc(NC(=O)CSc2ncnc3ccccc23)cc1S(=O)(=O)N1CCCCC1	2.42%
Cc1ccnc(NC(=S)NC(=O)c2cncc(Br)c2)c1	0.165%
CCCS(=O)(=O)Nc1c(OC)ccc2c1c(C(=O)OCC)c(C)n2C	inactive
O=C(c1cnn(C(=O)c2ccccc2)c1)c1ccccc1O	2.51%
CCCCCCSc1ccc([C@@H]2[C@@H]3C(=O)N(CC)C(=O)[C@@H]3[C@]3(C(=O)OC)CCCCN23)cc1	16.4% (active)
CC(=O)NN1C(=O)/C(=C/c2ccc(C(C)C)cc2)SC1=S	inactive
NC(=O)CC[C@H](NC(=O)OCc1ccccc1)C(=O)OCc1ccc(Cl)cc1	0.15%
